Compound activity (PubChem)
PGK inhibitor – blocks T. brucei phosphoglycerate kinase; P07378; PGK/GAPDH coupled, Kinase-Glo luminescence, 60 min; Potency, µM (highest dose often 57.5 µM), for the others: at the highest dose activity change, negative = inhibition, hits mostly inhibitors; 380,000 tested, 0.043% active; AID 602233; note: potency is the fitted concentration of half-maximal effect; % is set by controls: 0 for no effect and ±100 for the full control effect; nearly all actives have a fitted effect of over 60% in size
Target sequence (P07378 whole entry, looked up): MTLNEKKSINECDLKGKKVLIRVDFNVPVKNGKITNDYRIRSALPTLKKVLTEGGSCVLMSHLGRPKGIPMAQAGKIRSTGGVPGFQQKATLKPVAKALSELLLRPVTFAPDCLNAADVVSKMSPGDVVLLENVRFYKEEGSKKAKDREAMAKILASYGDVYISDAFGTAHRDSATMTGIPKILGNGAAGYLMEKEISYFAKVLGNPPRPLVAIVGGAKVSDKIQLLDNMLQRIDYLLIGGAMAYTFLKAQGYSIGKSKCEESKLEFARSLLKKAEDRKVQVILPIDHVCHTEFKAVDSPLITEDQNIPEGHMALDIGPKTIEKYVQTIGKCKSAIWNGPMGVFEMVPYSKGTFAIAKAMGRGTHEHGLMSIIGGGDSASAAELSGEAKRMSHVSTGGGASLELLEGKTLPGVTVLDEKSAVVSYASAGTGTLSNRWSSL
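Recombinant glycosomal PGK reaction used 1,3-bisphosphoglycerate generated in-well by GAPDH (100nM final) in 100mM TEA pH 7.6, 5mM MgCl2, 0.01% Tween-20. After 60 minutes at room temperature, ATP was read by Kinase-Glo Plus luminescence end-point.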
mIDH1 inhibitor – human IDH1 R132H inhibition. O75874. Potency, µM (highest dose often 76.6 µM), for inactives: at the highest dose activity change, negative = inhibition, hits mostly inhibitors. AID 602179. IDH1-R132H enzyme, NADPH consumption, diaphorase/resazurin fluorescence. 390,000 tested, 0.093% active; note: potency is the fitted concentration of half-maximal effect; % is set by controls: 0 for no effect and ±100 for the full control effect; nearly all actives have a fitted effect of over 65% in size
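IDH1-R132H (0.5 ug/mL) preincubated 30 min with compound, then NADPH (0.016 mM) and alpha-KG (2 mM) added; 80 min at RT, pH 7.5. Remaining NADPH coupled via diaphorase/resazurin to fluorescence (540/590 nm); concentration-response curves normalized to no-enzyme control.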
GLS inh – glutaminase GLS (human) inhibition. AID 624170. Potency, µM (top dose mostly 45.5 µM), without a hit: at the top dose activity change, negative = inhibition, actives largely listed as inhibitors. O94925. 410,000 tested, 0.21% active. GLS enzymatic activity, qHTS titration; note: potency is the fitted concentration of half-maximal effect; % is set by controls: 0 for no effect and ±100 for the full control effect
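Two-point fluorescence kinetic (t0, 30 min RT) for hKGA; glutamate detected via glutamate oxidase–HRP–Amplex Red. Substrate: 1 mM L-glutamine solution; buffer 45 mM KH2PO4, pH 8.2.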
Pin1 inhibitor – inhibitors of human Pin1 | Q13526 | Pin1 FP peptide displacement, HiFluor488, 10 min | Potency, µM (top dose mostly 115 µM), without a hit: at the highest dose activity, negative = inhibition, hits mostly inhibitors | 390,000 tested, 0.009% active; active = well fitted inhibition curve with a large enough effect in the polarisation, with a control signal flat, not every such curve was filed as active; inconclusive = small, poorly fitted or top-dose-only effect, or effect the other way, or a change in a side signal; inactive = no such curve, though single readings can be large or run the other way; the % refers to the polarisation; note: potency is the fitted concentration of half-maximal effect; % is set by controls: 0 for no effect and ±100 for the full control effect
Resorufin autofl – autofluorescence interference, mutant IDH1 hit counter-screen; shares compounds with mIDH1 inhibitor; Resorufin detection reagent fluorescence interference, cell-free; inhibition of signal, % at 51.2 µM; 750 tested, under 10 active;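 note: 0% = wells with normal resorufin and full inhibition = wells lacking resorufin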
WT IDH1 inh – inhibits human wild-type IDH1, mutant selectivity check; Potency, µM (doses to about 115 µM), inactives show top-dose activity change, negative = inhibition, actives largely listed as inhibitors; shares compounds with mIDH1 inhibitor; WT IDH1 enzyme, NADPH diaphorase/resazurin fluorescence; 750 tested, 9% active;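 note: potency is the fitted concentration of half-maximal effect; 0% = full WT IDH1 enzyme control and full inhibition = no enzyme wells; nearly all actives have a fitted effect of over 55% in size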
mIDH1 confirm – confirmation of human mutant IDH1 inhibitors; AID 624002; Potency, µM (series often up to 76.6 µM), inactives show top-dose activity change, negative = inhibition, actives largely listed as inhibitors; IDH1 R132H enzyme, NADPH diaphorase/resazurin fluorescence; shares compounds with mIDH1 inhibitor; 750 tested, 83% active; note: potency is the fitted concentration of half-maximal effect; nearly all actives have a fitted effect of over 50% in size
Active calls of the source: *; i = inactive; ? = inconclusive; . = not tested or not shown. Only some compounds are listed: those with a hit (about 0.33% of all), similar ones and a draw of the others. Unless noted, calls come from the whole dose curve; as a rule, active = well fitted curve in the direction sought with a large enough effect; inconclusive = small, poorly fitted or top-dose-only effect, or another doubt; inactive = no such curve, though single readings can be large; an effect the other way counts as inactive or inconclusive.

SMILES	PGK inhibitor	mIDH1 inhibitor	GLS inh	Pin1 inhibitor	Resorufin autofl	WT IDH1 inh	mIDH1 confirm
Cc1cc2c(s1)c1cnn(Cc3cc(F)ccc3C)c(=O)c1n2C	.	.	.	-1%	.	.	.
O=C1/C(=C/c2ccc(O)c(O)c2)Oc2cc(O)ccc21	-13%	-4%	8.9µM*	?	.	.	.
CCCCCC[C@@H](O)C/C=C\CCCCCCCC(=O)O	.	.	8%	.	.	.	.
O=c1c2ccccc2nc2sc(NCc3ccc(Oc4ccccc4)cc3)nn12	.	.	.	6%	.	.	.
CCOc1ccc(-c2cc3nc(C4CCN(C(=O)OC(C)(C)C)CC4)c(C(=O)O)cn3n2)cc1	-3%	16µM*	15%	0%	4	79µM*	14µM*
Cc1cccc(C(=O)NCC(=O)OC(C(=O)Nc2cc(C(F)(F)F)ccc2Cl)c2ccccc2)c1 (stereo not given)	.	.	.	0%	.	.	.
O=C1CCc2cc(S(=O)(=O)Nc3cccc(Br)c3)ccc2N1	.	.	.	-2%	.	.	.
Nc1cc(S(=O)(=O)O)cc([N+](=O)[O-])c1O	?	7%	?	?	.	.	.
O=C(CNC(=O)c1ccccc1)N[C@@H](C(=O)Nc1cc(C(F)(F)F)ccc1Cl)c1ccccc1	.	.	.	-13%	.	.	.
S=C(NCCCN(Cc1ccc(Cl)c(Cl)c1)c1ccc(Br)cn1)NCCc1cnc[nH]1	.	.	.	-4%	.	.	.
Cc1ccc(CNC(=O)c2ccc(CSCc3ccc(C)cc3)o2)cc1	-5%	-15%	-3%	-2%	.	.	.
O=C(NC1CCCC1)C(c1ccncc1)N(C(=O)c1ccco1)c1ccc(F)c(Cl)c1 (stereo not given)	15%	?	-3%	-7%	4	1%	40µM*
O=C(NN=Cc1ccc(F)cc1)c1cccc(S(=O)(=O)N2CCCC2)c1	-5%	-3%	5%	-9%	.	.	.
C=CS(=O)(=O)c1ccc(Oc2ccc(S(=O)(=O)C=C)cc2)cc1	i	32µM*	20%	22%	1	?	11µM*
Cc1ccc(N(C(=O)CCC(=O)Nc2cc(C)on2)C(C(=O)NC2CCCC2)c2ccccc2)cc1 (stereo not given)	1%	?	1%	3%	-4	-4%	22µM*
CCn1c(=O)c2cc(C(=O)N(C)c3cc(C)ccc3OC)sc2c2ccccc21	-6%	?	-2%	?	-6	1%	32µM*
O=C(CCl)N1CCN(S(=O)(=O)c2ccc3ccccc3c2)CC1	-2%	52µM*	-9%	0%	4	-9%	20µM*
O=C(CCCCCn1c(=O)[nH]c2ccccc2c1=O)NCc1ccc(Cl)cc1	-5%	2%	?	2%	.	.	.
O=C1c2[nH]nc(-c3ccccc3O)c2C(c2ccc(Cl)cc2)N1Cc1ccco1 (stereo not given)	-1%	40µM*	15%	0%	-1	1%	28µM*
O=C(CNC(=O)c1ccccc1)OC(CCc1ccccc1)C(=O)Nc1cc(C(F)(F)F)ccc1Cl (stereo not given)	.	.	.	0%	.	.	.
CCc1nc(Nc2ccc(O)cc2)c2oc3ccccc3c2n1	6%	7%	4.5µM*	?	.	.	.
O=C(CNC(=O)c1ccc2cc[nH]c2c1)OC(C(=O)Nc1cc(C(F)(F)F)ccc1Cl)c1ccccc1 (stereo not given)	.	.	.	10%	.	.	.
Cc1ccc(S(=O)(=O)Nc2ccc(S(=O)(=O)Nc3nccs3)cc2)cc1C	-6%	52µM*	-9%	0%	2	15%	45µM*
